From PubChem BioAssay AID504429 (National Center for Advancing Translational Sciences (NCATS), 2011)
The other results are listed elsewhere or left out. Activity calls are given as the source filed them.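 The calls were made as follows: active = compounds whose dose response shows an inhibitor phenotype against the kinase Dyrk1b; inactive = compounds showing no inhibitor phenotype.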

The compounds below were run against Dual specificity tyrosine-phosphorylation-regulated kinase 1B (Homo sapiens) (UniProt Q9Y463) (assay: Kinase Inhibition Study on Inhibitors of Dyrk1b (Reaction Biology data)). Conditions: Recombinant Dyrk1b kinase assay, 10 uM ATP.
Dual specificity tyrosine-phosphorylation-regulated kinase 1B (Homo sapiens), sequence (Q9Y463 whole entry, looked up, canonical isoform): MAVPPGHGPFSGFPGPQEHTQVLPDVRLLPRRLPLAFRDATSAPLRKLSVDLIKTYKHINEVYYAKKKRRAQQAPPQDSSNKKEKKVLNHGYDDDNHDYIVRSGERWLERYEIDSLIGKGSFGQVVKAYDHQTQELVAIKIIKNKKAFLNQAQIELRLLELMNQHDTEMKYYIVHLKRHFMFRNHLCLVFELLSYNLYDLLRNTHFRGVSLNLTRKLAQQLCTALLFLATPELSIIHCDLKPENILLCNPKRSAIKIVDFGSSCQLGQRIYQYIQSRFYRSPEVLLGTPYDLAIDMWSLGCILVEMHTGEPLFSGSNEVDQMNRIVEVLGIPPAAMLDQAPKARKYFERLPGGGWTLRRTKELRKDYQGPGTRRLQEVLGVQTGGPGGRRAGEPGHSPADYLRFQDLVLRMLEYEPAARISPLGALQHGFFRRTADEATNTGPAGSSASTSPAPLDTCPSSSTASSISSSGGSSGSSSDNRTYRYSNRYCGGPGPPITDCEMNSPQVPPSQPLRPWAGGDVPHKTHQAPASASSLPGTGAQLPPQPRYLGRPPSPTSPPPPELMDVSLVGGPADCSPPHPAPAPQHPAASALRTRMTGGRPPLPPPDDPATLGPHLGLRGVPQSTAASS
Description: NIH Molecular Libraries Probe Production Centers Network [MLPCN] NIH Chemical Genomics Center [NCGC] MLPCN Grant: 1R03MH084827-01 Assay Submitter (PI): Tom Misteli NCGC Assay Overview: Alternative splicing of pre-mRNAs plays a major role in the regulation of eukaryotic gene expression. Alternative splicing is now thought to be one of the primary reasons for the complexity of higher organisms leading to an average of three protein isoforms per gene. Aberrant splicing can lead to a number of diseases and is known to play a role in rare genetic diseases such as progeria syndrome. Hutchinson-Gilford Progeria Syndrome (HGPS) is a pediatric premature aging disease caused by a spontaneous mutation in the lamin A/C (LMNA) gene due to a single point mutation in the lamin A gene effecting 1 in 4 million people. To identify both specific splicing modulators of the lamin A gene as well as general splicing modulators, a cell-based HTS assay was developed using a minigene reporter system (AIDs, 1459 & 1487). […] The Clk family is part of the CMGC group of protein kinases which includes Dyrks and are essential kinases found in all eukaryotes. […] This AID is to summarize the activity of these analogs in Dyrk1b.
All kinase reactions were performed using 10 uM ATP in the assay. 100% activity was taken from kinase reactions with DMSO alone (the vehicle used for compound stock solutions).

Potency, active:
CN(Cc1cncn1C)c1ncnc2ccc(-c3ccc4c(c3)OCO4)cc12 15 µM, CC(Nc1ncnc2ccc(-c3ccc4c(c3)OCO4)cc12)c1ccco1 (stereo not drawn) 8.14 µM, c1nc(N2CCOCC2)c2cc(-c3ccc4c(c3)OCO4)ccc2n1 5.22 µM
